For 40 molecules, growth results are on record in PubChem BioAssay (NCI).

About 83,000 compounds went through this panel and 20% of them were active in at least one assay; those are over-represented in the sample as a whole.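 The test compound was applied at a single concentration to cells in 96-well plates for 48 hours, and percent growth was recorded.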 Unmarked numbers belong to inactive results. The source made the active and inactive calls. How the source made its calls: active means growth percent below 10; inactive means the rest.

This assay has as its system HL-60(TB) leukemia. As to the kind of experiment: NCI-60 one-dose screen, 48 h (100 = growth as untreated, 0 = no growth, -100 = all killed). As to conditions: 10 µM unless noted.
As to `CNC(=O)c1cc(Oc2ccc3nc(NC(=O)c4ccc5ncccc5c4)sc3c2)ccn1`, the growth was 87.8%.
The figure for `O=C(O)/C=C\C(=O)N1C/C(=C\c2ccccc2Cl)C(=O)/C(=C/c2ccccc2Cl)C1` is -3.51% (active); for `CSc1nc2sc3cc(Cl)c(Cl)cc3n2c(=N)c1C#N` it is 110%; for `O=C(CCCCC(=O)Nc1ccc2c(c1)/C(=C/c1ccc[nH]1)C(=O)N2)NO` it is 107%.
Turning to `c1ccc2c(-c3nccs3)c[nH]c2c1`, the growth is 85.1%.
The figure for `O=C(c1ccc(Cl)cc1)C1C(c2ccccc2)C1[N+](=O)[O-]` (stereo not given) is 99.3%.
For `N/C(=N\OC(=O)c1ccccc1)C(Cc1ccccc1)C(=O)NOC(=O)c1ccccc1` (stereo not given), the growth was -1.14% (active).
On to `COc1cc(C=O)ccc1Oc1ccc([N+](=O)[O-])cc1[N+](=O)[O-]`, for which the growth is 95.1%.
The figure for `C=C1C(=O)O[C@H]2[C@H]1CC/C(COC(=O)c1cccnc1N)=C\CC[C@@]1(C)O[C@@H]21` is -3.64% (active); for `COc1ccc(-c2nc3c(N)c(CO)cnc3s2)cc1` it is 80.5%.
Regarding `COc1cc(Br)c(-c2nc(-c3ccccc3)c(-c3ccccc3)n2Cc2ccccc2)cc1OC`, the growth is 18.6%.
`CC(=O)N1C/C(=C/c2ccc(Cl)cc2)C(=O)/C(=C/c2ccc(Cl)cc2)C1`: the growth is 4.97% (active).
The figure for `CC(=O)c1cc2c(N)c(C(=O)Nc3cccc4ccccc34)sc2nc1C` is -10.7% (active).
For `O=C(CN1CCN(c2cc3c(cc2F)c(=O)c(C(=O)N/N=C/c2ccccc2)cn3C2CC2)CC1)N/N=C\c1ccccc1`, the growth was 51.1%.
As for `O=C(CCC(=O)OC1CCCC1)OC1CCCC1`, the figure is 103%; as for `Cc1c2ccncc2c(C)c2c1c1cc(CO)ccc1n2C`, 19.2%.
As for `NC(=S)N/N=C(/c1cccs1)C1CC1`, the figure is 79.9%; as for `Cc1cc(C)nc(NS(=O)(=O)c2ccc(Nc3ccc4c5c(n(CCCN(C)C)c(=O)c4c3)-c3ccccc3C5=O)cc2)n1`, 70.6%.
The figure for `O=c1cc(CSc2nnc(SCc3cc(=O)oc4c3ccc3ccccc34)o2)c2ccc3ccccc3c2o1` is 97.8%; for `O=C(CSc1nnc(-c2cc3c([nH]c4ccccc43)c(-c3cccc(O)c3)n2)n1-c1ccccc1)c1ccccc1` it is 56.2%.
Regarding `COc1cc(/C=C/c2cc(/C=C/c3ccc(O)c(OC)c3)n(C(=O)Nc3ccccc3Cl)n2)ccc1O`, the growth was -24.3% (active).
The figure for `O=C1c2ccccc2C(=O)C1c1ccc(Br)cc1` is 105%; for `CC(=O)O[C@@H]1C2CCC3C(CC[C@@]4(C)C3CC[C@@H]4C(C)N(C)C)[C@@]2(C)CC[C@@H]1NC(=O)C=C(C)C` (stereo not given in full) it is -58.8% (active); for `COc1ccc(-n2c(SCc3cc(OC)c(OC)c(OC)c3)nc3ccc(C)cc3c2=O)c(OC)c1` it is -44.3% (active).
As for `O=C1C[C@H](Sc2nc(-c3ccc(F)cc3)cc(C(F)(F)F)n2)[C@H]2CO[C@@H]1O2`, the figure is 46.9%; as for `COc1ccc(-n2nnc3c(sc4ccccc43)c2=O)cc1`, 94.6%.
As for `O=C(CCl)N1c2ccccc2Oc2ccc3ccccc3c21`, the figure is -0.539% (active); as for `COc1ccc(Nc2ncnc3c2sc2nc(C)cc(C)c23)cc1`, 97.9%; as for `O=C(COc1cccc(/C=C2\COc3ccccc3C2=O)c1)Nc1nccs1`, -58.4% (active).
For `CCOC(Cc1c(N)[nH]c(=S)[nH]c1=O)OCC`, the growth was 90.3%.
As for `O/N=C/c1cccs1`, the figure is 95.3%.
As for `CCC(O)CC(CC)CO` (stereo not given), the figure is 94.2%; as for `N#CC(C#N)=C(C#N)c1c[nH]c2ccccc12`, 72.9%.
Turning to `O=C(N=c1oc2ccccc2cc1-c1cc2ccccc2[nH]1)c1ccc(Cl)cc1`, the growth is 26.2%.
The figure for `Clc1ccc(Nc2nc(Nc3ccc(Cl)cc3)nc(Nc3ccc(-c4cc(-c5cccc(Cl)c5)on4)cc3)n2)cc1` is -50% (active); for `COc1ccc(-c2cn(-c3ccc(Cl)cc3)c(SCC(=O)c3ccc([N+](=O)[O-])cc3)n2)cc1` it is 84%.
The figure for `O=C(Nc1cccc(-n2ccc3c(NC(=O)c4ccccc4)nccc32)c1)c1cc(N2CCOCC2)cc(C(F)(F)F)c1` is -13.1% (active); for `Cc1ccccc1NC(=O)N/C(N)=N/c1nc2ccccc2s1` it is -23.2% (active).
As for `Nc1nccc2c1ccn2-c1ccc(NC(=O)c2ccc(N3CCOCC3)c(C(F)(F)F)c2)cc1`, the figure is -4.36% (active); as for `COc1ccc(/C=C2\c3cc(OC)c(OC)c(OC)c3CC[C@@H]2O)cc1F`, -22.4% (active).
